# PubChem BioAssay (Tox21)
# Results filed as inconclusive are left out. A call without a number means that no potency is given here. The source made the active and inactive calls. Calls follow the shape of the dose curve; as a rule, active = well fitted activation curve with a large enough effect in the signal ratio in the repeat runs (not every such curve was filed as active); inconclusive = weak or mixed curves; inactive = flat fitted curve, though single readings scatter; the % refers to the signal ratio.
# Test: qHTS assay to identify small molecule agonists of the hypoxia (HIF-1) signaling pathway (AID 1224846)
# Conditions: HRE-bla ME-180 cells, beta-lactamase ratio, 17 h; series mostly up to 76.8 µM
# How it was run: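 Reporter induction in HRE-bla ME-180 cells is taken as agonism: cells sit 5 hrs after plating, receive compounds or DMSO only, incubate 17 hrs at 37C under 5% CO2, and are loaded with CCF4-AM for beta-lactamase FRET measurement.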
row,SMILES,Potency
1,O=C(NCC1CN(c2ccc(N3CCOCC3=O)cc2)C(=O)O1)c1ccc(Cl)s1 (centres undefined),inactive
2,CC(COCCO)OCCO (centres undefined),inactive
3,CCC(C)(C)CC,inactive
4,CCN(CC)CCNc1ccc(CNC=O)c2sc3ccc(OC)cc3c(=O)c12,inactive
5,CC[N+](C)(CC)CCOC(=O)C(O)(c1ccccc1)C1CCCCC1 (centres undefined),inactive
6,CN1CCC(N(Cc2cccs2)c2ccccc2)CC1,inactive
7,C=C(C)C(=O)OCC,inactive
8,C[N+]1(CC2COC(c3ccccc3)(C3CCCCC3)O2)CCCCC1 (centres undefined),inactive
9,NCCCN1CCOCC1,inactive
10,CC(=O)[O][Al],inactive
11,NC(=O)C(c1ccccc1)(c1ccccc1)[C@@H]1CCN(CCc2ccc3c(c2)CCO3)C1,inactive
12,CC(=O)[O][Al][O]C(C)=O,inactive
13,CCCCOC(=O)CCCCCCCC(=O)OCCCC,inactive
14,CCCCC(CC)COC(=O)CCCCCCCCC(=O)OCC(CC)CCCC (centres undefined),inactive
15,CN(C)CCOC(c1ccccc1)c1ccc(Br)cc1 (centres undefined),inactive
16,O=C(OCCCCCCOC(=O)c1ccccc1)c1ccccc1,inactive
17,C[Si](C)(CCCN)O[Si](C)(C)CCCN,inactive
18,CCC(C)O (centres undefined),inactive
19,Nc1cccc([N+](=O)[O-])c1,inactive
20,NS(=O)(=O)c1ccc(N2CCCCS2(=O)=O)cc1,inactive
21,Cc1ncc(CO)c(C=O)c1O,inactive
22,OC[C@H]1O[C@@H](OCCc2ccc(O)cc2)[C@H](O)[C@@H](O)[C@@H]1O,inactive
23,Nc1ccc([N+](=O)[O-])c(C(F)(F)F)c1,inactive
24,O=C(O)c1nc(Cl)c(Cl)c(Cl)c1Cl,inactive
